Records with an inconclusive call do not appear. The source made the active and inactive calls.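 The calls were made as follows, unless noted: active = normalized viability below 100% at a tested concentration; inactive = the rest.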
Legend:
[1] = Wnt pathway potentiators raising nuclear beta-catenin – imaging, WNT3A-conditioned medium, mouse C2C12, NPC library, primary screen (AID 1117326; in the data active = nuclear beta-catenin stimulation mostly above about 4.2%, no sharp cut-off; inactive = mostly below about 10%); conditions: stronger effect = higher value
[2] = stimulators of insulin release from INS-1E, primary screen, cell-based, 5 mM glucose, NPC library (AID 1117329;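 active = compound raises insulin release from rat beta cells at 5 mM glucose, no numeric limit stated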); conditions: rat INS-1E insulin secretion, at 10 µM, stronger effect = higher value
[3] = growth inhibition of GSK3B-pretreated HCT116 cells – cell-based, CellTiter-Glo, 0.2 to 20 µM (AID 1117336;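 active = compounds lowering colon cancer cell viability after pretreatment blocking the GSK3B kinase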); conditions: HCT116 viability after GSK3B inhibitor, at 20 µM, stronger effect = higher value
[4] = inhibition of endothelial tube formation, primary screen, imaging, VEGF stimulated, CD31 staining, tube area, NPC library (AID 1117340;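 active = compound that reduces growth-factor-driven endothelial tube area in a mixed cell culture, no cutoff stated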); conditions: VEGF-stimulated ADSC/ECFC co-culture, at 10 µM, stronger effect = higher value
[5] = GLP1 release stimulators, primary, NCI-H716, NPC library (AID 1117341;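 active = compound raises GLP1 secretion from the human gut endocrine cells, with no numeric limit stated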); conditions: NCI-H716 cells, at 10 µM, stronger effect = higher value
[6] = HCT116 colon cancer cell growth inhibition, primary screen, CellTiter-Glo luminescence, NPC library (AID 1117342;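 active = compounds that lower survival of HCT116 colon cancer cells in the luminescence readout, no numeric limit stated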); conditions: at 20 µM (top of the series)
[7] = reduced SW480 viability measured with CellTiter-Glo, NPC library, primary (AID 1117343;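 active = compounds that lower viability of the colon cancer cells in the luminescence readout, with no numeric limit stated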); conditions: CellTiter-Glo luminescence; at 20 µM (top of the series) unless noted
[8] = NPC library primary testing for decreased DLD-1 cell viability via CellTiter-Glo (AID 1117346;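 active = compounds that lower survival of DLD-1 colon cancer cells in the luminescence readout, no cutoff given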); conditions: DLD-1 viability, CellTiter-Glo luminescence; at 20 µM (top of the series)
[9] = molecular target: NAD(+) hydrolase SARM1 (Homo sapiens) (UniProt Q6SZW1); assay: blocking NAD cleavage by SARM1 SAM-TIR – cell lysate, NAD-Glo luminescence (AID 1508614;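 active = compound whose remaining NAD level is above about 45 nM, limit read from the data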;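 also: higher remaining NAD means stronger inhibition of SARM1 NADase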); conditions: SAM-TIR HEK293T lysate NADase, at 1 µM, stronger effect = higher value
Chain of NAD(+) hydrolase SARM1 (Homo sapiens) (Q6SZW1 whole entry, looked up): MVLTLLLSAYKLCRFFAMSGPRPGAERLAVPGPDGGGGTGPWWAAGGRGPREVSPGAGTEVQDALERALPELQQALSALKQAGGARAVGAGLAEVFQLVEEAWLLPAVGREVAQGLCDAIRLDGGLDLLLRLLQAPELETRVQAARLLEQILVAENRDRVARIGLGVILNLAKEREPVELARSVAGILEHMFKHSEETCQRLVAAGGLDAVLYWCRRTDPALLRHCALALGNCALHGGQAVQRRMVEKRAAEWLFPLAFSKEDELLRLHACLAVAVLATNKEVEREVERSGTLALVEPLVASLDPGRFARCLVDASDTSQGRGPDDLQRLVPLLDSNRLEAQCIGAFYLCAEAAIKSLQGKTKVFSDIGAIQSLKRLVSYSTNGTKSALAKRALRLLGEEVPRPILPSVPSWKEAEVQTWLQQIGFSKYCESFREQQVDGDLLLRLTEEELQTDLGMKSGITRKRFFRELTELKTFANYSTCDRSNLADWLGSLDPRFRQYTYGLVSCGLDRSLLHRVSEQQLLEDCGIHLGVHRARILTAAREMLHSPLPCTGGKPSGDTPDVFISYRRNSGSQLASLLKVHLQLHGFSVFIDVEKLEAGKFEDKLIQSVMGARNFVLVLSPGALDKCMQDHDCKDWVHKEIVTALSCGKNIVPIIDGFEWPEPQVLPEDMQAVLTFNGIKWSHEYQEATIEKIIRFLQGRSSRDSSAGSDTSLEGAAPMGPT

[10] = blockers of cellular phospholipid synthesis – cell-based, LOPAC library, screen 4, primary screen (AID 1347384; call rule not given here); conditions: animal cells, phospholipid biosynthesis inhibition screen; at 10 µM
[11] = molecular target: ATP-dependent translocase ABCB1 (Homo sapiens) (UniProt P08183); assay: P-glycoprotein substrate transport blockade – cell-based (AID 377; in the data active = fluorescence slope change above about 50%); conditions: MDR1-expressing cells, fluorescent substrate accumulation slope; stronger effect = higher value; concentration not given here
Chain of ATP-dependent translocase ABCB1 (Homo sapiens) (P08183 whole entry, looked up): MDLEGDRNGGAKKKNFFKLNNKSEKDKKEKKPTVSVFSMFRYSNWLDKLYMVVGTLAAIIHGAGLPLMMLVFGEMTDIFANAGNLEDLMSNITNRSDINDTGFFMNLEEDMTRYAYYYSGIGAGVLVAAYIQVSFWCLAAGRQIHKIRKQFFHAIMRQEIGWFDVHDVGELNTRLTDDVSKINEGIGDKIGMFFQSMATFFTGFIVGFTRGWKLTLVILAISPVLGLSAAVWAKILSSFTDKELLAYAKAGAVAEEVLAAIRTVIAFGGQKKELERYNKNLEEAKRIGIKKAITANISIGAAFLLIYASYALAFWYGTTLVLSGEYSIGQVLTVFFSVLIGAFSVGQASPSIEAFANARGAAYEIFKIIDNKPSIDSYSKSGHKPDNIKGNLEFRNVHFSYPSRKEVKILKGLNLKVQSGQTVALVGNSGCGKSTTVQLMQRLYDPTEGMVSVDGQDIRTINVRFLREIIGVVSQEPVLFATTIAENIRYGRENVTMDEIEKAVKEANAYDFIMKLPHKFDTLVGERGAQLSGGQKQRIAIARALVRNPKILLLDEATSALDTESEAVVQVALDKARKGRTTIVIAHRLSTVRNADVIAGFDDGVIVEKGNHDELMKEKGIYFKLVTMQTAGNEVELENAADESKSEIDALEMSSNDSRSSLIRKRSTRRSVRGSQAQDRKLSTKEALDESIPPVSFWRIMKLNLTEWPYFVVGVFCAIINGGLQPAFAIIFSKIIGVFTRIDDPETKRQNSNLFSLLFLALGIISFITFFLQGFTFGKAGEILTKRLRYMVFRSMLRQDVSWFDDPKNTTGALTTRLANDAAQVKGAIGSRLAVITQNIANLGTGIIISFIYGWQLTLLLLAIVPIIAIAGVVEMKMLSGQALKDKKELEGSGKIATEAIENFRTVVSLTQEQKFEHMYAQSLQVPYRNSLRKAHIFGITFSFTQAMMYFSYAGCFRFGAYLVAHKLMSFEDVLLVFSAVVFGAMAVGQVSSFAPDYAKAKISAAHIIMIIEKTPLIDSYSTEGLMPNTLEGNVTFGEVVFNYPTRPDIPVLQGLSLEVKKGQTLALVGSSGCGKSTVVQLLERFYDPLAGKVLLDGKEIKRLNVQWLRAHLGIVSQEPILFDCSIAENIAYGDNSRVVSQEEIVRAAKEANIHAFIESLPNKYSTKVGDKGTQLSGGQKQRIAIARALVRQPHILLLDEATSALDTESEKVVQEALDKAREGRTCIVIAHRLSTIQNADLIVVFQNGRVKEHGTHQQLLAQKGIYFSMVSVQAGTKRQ

[12] = MELAS cybrid and Rieske KO viability enhancers – cell-based, MELAS cybrids, Rieske KO mouse fibroblasts, CellTiter-Glo, primary screen (AID 1508586;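 active = mean z-score across replicates of 1.96 or higher in either the MELAS or the Rieske mutant cell line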;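 also: z relative to plate mean and SD of compound and empty wells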); conditions: low glucose
[13] = compounds altering HSF1 focus formation in cells – imaging, Selleck Cancer Library (AID 1347162; in the data active = plate-normalised HSF1 focus index below about 0.46); conditions: human cells, HSF1 nuclear foci imaging, at 10 µM; SSMD: measured here: HSF1 foci SSMD mean; cell count: measured here: cell number; plate-normalised HSF1 focus index: stronger effect = lower value
[14] = drug combination growth inhibition, ovarian cancer – cell-based, oncology-focused library, rucaparib conditional, profiling panel (AID 1508598); conditions: patient-derived ovarian cancer cells, CellTiter-Glo viability, 144 h, stronger effect = lower value
[15] = molecular target: Mitogen-activated protein kinase 7 (Homo sapiens) (UniProt Q13164); assay: Gal4-ERK5 driven luciferase induction – cell-based, HTS, primary screen (AID 1508626;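 active = luciferase signal above three times the same-plate solvent-only control wells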;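 also: luciferase driven by Gal4-ERK5 fusion binding five Gal4 sites before minimal TATA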); conditions: HeLa Gal4-ERK5 transactivation, 18 h, at 5 µM, stronger effect = higher value
Chain of Mitogen-activated protein kinase 7 (Homo sapiens) (Q13164 whole entry, looked up, the tested form may be a part): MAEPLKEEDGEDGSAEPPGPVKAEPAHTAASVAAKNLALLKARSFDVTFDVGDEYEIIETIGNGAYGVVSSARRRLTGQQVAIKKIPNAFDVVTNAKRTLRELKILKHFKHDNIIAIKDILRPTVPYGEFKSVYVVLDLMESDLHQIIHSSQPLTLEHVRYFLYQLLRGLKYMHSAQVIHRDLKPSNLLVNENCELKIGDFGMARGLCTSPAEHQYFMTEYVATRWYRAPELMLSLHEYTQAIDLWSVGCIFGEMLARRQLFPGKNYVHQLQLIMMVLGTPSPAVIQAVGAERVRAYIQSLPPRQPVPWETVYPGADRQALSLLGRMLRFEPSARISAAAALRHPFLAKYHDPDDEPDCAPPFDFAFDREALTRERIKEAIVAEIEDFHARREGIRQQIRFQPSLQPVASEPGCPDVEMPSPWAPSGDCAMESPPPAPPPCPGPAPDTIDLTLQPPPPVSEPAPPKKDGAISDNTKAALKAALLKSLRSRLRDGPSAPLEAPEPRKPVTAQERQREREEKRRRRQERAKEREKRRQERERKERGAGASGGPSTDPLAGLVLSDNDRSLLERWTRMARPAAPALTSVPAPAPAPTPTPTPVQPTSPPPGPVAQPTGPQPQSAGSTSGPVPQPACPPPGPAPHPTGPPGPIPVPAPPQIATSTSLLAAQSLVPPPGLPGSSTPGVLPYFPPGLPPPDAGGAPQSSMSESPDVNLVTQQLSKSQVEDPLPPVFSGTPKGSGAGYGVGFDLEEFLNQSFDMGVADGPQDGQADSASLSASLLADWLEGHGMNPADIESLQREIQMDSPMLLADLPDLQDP

[16] = MELAS cybrid survival, CellTiter-Glo 48 h, stronger effect = higher value
[17] = Rieske KO mouse fibroblast survival, CellTiter-Glo 72 h

COc1ccc(-n2nc(CCC(=O)N(C)O)cc2-c2ccc(Cl)cc2)cc1
0.2%: nuclear beta-catenin stimulation ([1]; stimulation, at 2 µM)
inactive: nuclear beta-catenin stimulation ([1]; at 10 µM) 0.6% | insulin secretion stimulation [2] 2.7% | tube area decrease [4] 19.2% | GLP1 secretion stimulation [5] 9.1% | remaining NAD [9] 10 nM
active: viability decrease [3] 91.8% | inhibition of viability [6] 94.4% | viability decrease (inhibition) [7] 130% | viability decrease (inhibition) [8] 102%

O=C(NCCCN1CCOCC1)c1ccc(Cl)cc1
1%: nuclear beta-catenin stimulation ([1]; stimulation, at 2 µM)
inactive: nuclear beta-catenin stimulation ([1]; at 10 µM) 0.6% | insulin secretion stimulation [2] 1.5% | viability decrease [3] 1.5% | tube area decrease [4] 12.7% | GLP1 secretion stimulation [5] -0.3% | inhibition of viability [6] 0% | viability decrease (inhibition) [7] 18.6% | viability decrease (inhibition) [8] 1.05% | remaining NAD [9] 10 nM

CCC1C(=O)OCC1Cc1cncn1C (stereo not given)
20%: nuclear beta-catenin stimulation ([1]; stimulation, at 2 µM)
active: tube area decrease [4] -1.1%
inactive: nuclear beta-catenin stimulation ([1]; at 10 µM) 0.7% | insulin secretion stimulation [2] 3.7% | viability decrease [3] 2.7% | GLP1 secretion stimulation [5] 1.2% | inhibition of viability [6] 8.9% | viability decrease (inhibition) [7] -14.8% | viability decrease (inhibition) [8] -20.6% | outcome [10]

C[N+](C)(C)CC(O)CC(=O)[O-] (stereo not given)
2.6%: nuclear beta-catenin stimulation ([1]; stimulation, at 2 µM)
inactive: nuclear beta-catenin stimulation ([1]; at 10 µM) 6.3% | insulin secretion stimulation [2] 3.9% | viability decrease [3] 17.4% | tube area decrease [4] 0.3% | GLP1 secretion stimulation [5] -1.8% | inhibition of viability [6] -0.3% | viability decrease (inhibition) [7] -12.1% | viability decrease (inhibition) [8] 1.7% | remaining NAD [9] 10 nM

CCOc1ccccc1OCC1CNCCO1 (stereo not given)
inactive: nuclear beta-catenin stimulation ([1]; at 10 µM) 0.4% | insulin secretion stimulation [2] 1.75% | viability decrease [3] 1.7% | tube area decrease [4] -7% | GLP1 secretion stimulation [5] -0.1% | inhibition of viability [6] 32.4% | viability decrease (inhibition) [7] -7.1% | viability decrease (inhibition) [8] -5.4% | z-score [12, 16] 0.538
active: fluorescence slope change [11] 51.5%
-0.146: z-score [12, 17]
-0.3%: nuclear beta-catenin stimulation ([1]; stimulation, at 2 µM)

CN1CC[C@H](c2c(O)cc(O)c3c(=O)cc(-c4ccccc4Cl)oc23)[C@H](O)C1
inactive: insulin secretion stimulation [2] 2.75% | GLP1 secretion stimulation [5] 6.7% | plate-normalised HSF1 focus index [13] 1.07 | viability ([14]; at 0.000305 µM, OCI-C5x cells, with rucaparib 10 µM, 100% = cells with rucaparib alone) 109% | viability ([14]; at 0.000305 µM, OCI-C5x cells, without rucaparib) 112% | viability ([14]; at 0.00122 µM, OCI-C5x cells, without rucaparib) 107% | viability ([14]; at 0.00488 µM, OCI-C5x cells, without rucaparib) 109% | viability ([14]; at 0.00488 µM, OCI-P5x cells, without rucaparib) 103%
6730: cell count [13]
76.1%: nuclear beta-catenin stimulation ([1]; stimulation, at 2 µM)
1.33: SSMD [13]
active: nuclear beta-catenin stimulation ([1]; at 10 µM) 72.1% | viability decrease [3] 73.7% | tube area decrease [4] 110% | inhibition of viability [6] 54.4% | viability decrease (inhibition) [7] 62.3% | viability decrease (inhibition) [8] 78.5% | viability ([14]; at 0.000305 µM, OCI-P5x cells, with rucaparib 20 µM, 100% = cells with rucaparib alone) 56.8% | viability ([14]; at 0.000305 µM, OCI-P5x cells, without rucaparib) 15.2% | viability ([14]; at 0.00122 µM, OCI-C5x cells, with rucaparib 10 µM, 100% = cells with rucaparib alone) 93.2% | viability ([14]; at 0.00122 µM, OCI-P5x cells, with rucaparib 20 µM, 100% = cells with rucaparib alone) 62% | viability ([14]; at 0.00122 µM, OCI-P5x cells, without rucaparib) 15.8% | viability ([14]; at 0.00488 µM, OCI-C5x cells, with rucaparib 10 µM, 100% = cells with rucaparib alone) 92.5% | viability ([14]; at 0.00488 µM, OCI-P5x cells, with rucaparib 20 µM, 100% = cells with rucaparib alone) 97.7% | viability ([14]; at 0.0195 µM, OCI-C5x cells, with rucaparib 10 µM, 100% = cells with rucaparib alone) 66% | viability ([14]; at 0.0195 µM, OCI-C5x cells, without rucaparib) 80% | viability ([14]; at 0.0195 µM, OCI-P5x cells, with rucaparib 20 µM, 100% = cells with rucaparib alone) 67.9% | viability ([14]; at 0.0195 µM, OCI-P5x cells, without rucaparib) 70.9% | viability ([14]; at 0.0781 µM, OCI-C5x cells, with rucaparib 10 µM, 100% = cells with rucaparib alone) 28.7% | viability ([14]; at 0.0781 µM, OCI-C5x cells, without rucaparib) 22.9% | viability ([14]; at 0.0781 µM, OCI-P5x cells, with rucaparib 20 µM, 100% = cells with rucaparib alone) 35.2% | viability ([14]; at 0.0781 µM, OCI-P5x cells, without rucaparib) 23.5% | viability ([14]; at 0.313 µM, OCI-C5x cells, with rucaparib 10 µM, 100% = cells with rucaparib alone) 12% | viability ([14]; at 0.313 µM, OCI-C5x cells, without rucaparib) 10.8% | viability ([14]; at 0.313 µM, OCI-P5x cells, with rucaparib 20 µM, 100% = cells with rucaparib alone) 21% | viability ([14]; at 0.313 µM, OCI-P5x cells, without rucaparib) 12.5% | viability ([14]; at 1.25 µM, OCI-C5x cells, with rucaparib 10 µM, 100% = cells with rucaparib alone) 10.1% | viability ([14]; at 1.25 µM, OCI-C5x cells, without rucaparib) 10.5% | viability ([14]; at 1.25 µM, OCI-P5x cells, with rucaparib 20 µM, 100% = cells with rucaparib alone) 16.2% | viability ([14]; at 1.25 µM, OCI-P5x cells, without rucaparib) 13.2% | viability ([14]; at 5 µM, OCI-C5x cells, with rucaparib 10 µM, 100% = cells with rucaparib alone) 13.5% | viability ([14]; at 5 µM, OCI-C5x cells, without rucaparib) 11.4% | viability ([14]; at 5 µM, OCI-P5x cells, with rucaparib 20 µM, 100% = cells with rucaparib alone) 14.2% | viability ([14]; at 5 µM, OCI-P5x cells, without rucaparib) 10.5%

C#C[C@]1(O)CC[C@H]2[C@@H]3CCc4cc(OC5CCCC5)ccc4[C@H]3CC[C@@]21C
inactive: insulin secretion stimulation [2] 0.3% | remaining NAD [9] 10 nM
active: nuclear beta-catenin stimulation ([1]; at 10 µM) 54.3% | viability decrease [3] 102% | tube area decrease [4] 46.9% | GLP1 secretion stimulation [5] 32.5% | inhibition of viability [6] 101% | viability decrease (inhibition) [7] 145% | viability decrease (inhibition) [8] 105%
0.5%: nuclear beta-catenin stimulation ([1]; stimulation, at 2 µM)

NC(=O)C(c1ccccc1)(c1ccccc1)[C@@H]1CCN(CCc2ccc3c(c2)CCO3)C1
1.7%: nuclear beta-catenin stimulation ([1]; stimulation, at 2 µM)
inactive: nuclear beta-catenin stimulation ([1]; at 10 µM) 0.1% | insulin secretion stimulation [2] 16% | viability decrease [3] -129% | tube area decrease [4] 25.4% | GLP1 secretion stimulation [5] 0.9% | inhibition of viability [6] 35.1% | viability decrease (inhibition) [7] 22.8% | viability decrease (inhibition) [8] 12.4% | z-score [12, 16] -1.84 | remaining NAD [9] 10 nM | luciferase signal [15] 108 AU
-1.37: z-score [12, 17]

Clc1cc(Cl)c(OCC#CI)cc1Cl
21.7%: nuclear beta-catenin stimulation ([1]; stimulation, at 2 µM)
-0.965: z-score [12, 16]
active: nuclear beta-catenin stimulation ([1]; at 10 µM) 62.3% | viability decrease [3] 93.8% | tube area decrease [4] 106% | inhibition of viability [6] 92% | viability decrease (inhibition) [7] 100% | viability decrease (inhibition) [8] 98.1%
8.41: z-score [12, 17]
inactive: insulin secretion stimulation [2] 9.6% | GLP1 secretion stimulation [5] -0.7%
